Common to all, as to assay: NCI-60 one-dose screen, 48 h (100 = growth as untreated, 0 = no growth, -100 = all killed)
The test system of one assay is SK-MEL-2 melanoma. To be noted: 10 µM unless noted.
For a further assay, the system named is EKVX NSCLC. To be noted: 10 µM unless noted.
Another assay has as its system SN12C renal. To be noted: 10 µM unless noted.
For another assay, the system named is UO-31 renal. To be noted: 10 µM unless noted.
The next assay relates to TK-10 renal. To be noted: 10 µM unless noted.
The test system of the next assay is ACHN renal. To be noted: 10 µM unless noted.
The next assay relates to CAKI-1 renal. To be noted: 10 µM unless noted.
In a further assay the test system is A498 renal. To be noted: 10 µM unless noted.
In the next assay the test system is CCRF-CEM leukemia. To be noted: 10 µM unless noted.
The next assay relates to MOLT-4 leukemia. To be noted: 10 µM unless noted.
For a further assay, the system named is SR leukemia. To be noted: 10 µM unless noted.
The test system of the next assay is RPMI-8226 leukemia. To be noted: 10 µM.
The test system of the next assay is OVCAR-8 ovarian. To be noted: 10 µM unless noted.
The next assay has as its system OVCAR-5 ovarian. To be noted: 10 µM unless noted.
The subject of another assay is OVCAR-4 ovarian. To be noted: 10 µM unless noted.
The next assay has as its system IGROV1 ovarian. To be noted: 10 µM unless noted.
The subject of another assay is OVCAR-3 ovarian. To be noted: 10 µM unless noted.
For the next assay, the system named is HS 578T breast. To be noted: 10 µM unless noted.
A further assay relates to NCI/ADR-RES ovarian. To be noted: 10 µM unless noted.
In the next assay the test system is SK-OV-3 ovarian. To be noted: 10 µM.

The panel holds about 83,000 compounds, 20% with a hit somewhere; the sample as a whole holds those more often.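 Percent growth is the endpoint: 0 to 100 indicates growth inhibition (40 means 60% inhibition), 0 means no net growth, and negative values indicate cell death.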 Unmarked numbers belong to inactive results. Calls of active or inactive are those of the source. Rule for the calls: active = growth percent below 10; inactive = the rest.

Consider `O=C(c1ccc2ncc(-c3nc(NC4CC4)ncc3F)n2c1)N1CCOCC1`, for which the growth with SK-MEL-2 melanoma was 27.7%; with EKVX NSCLC it was 49.2%; in the assay with SN12C renal, 30.1%; in the assay with UO-31 renal, -33.4% (active); in the assay on TK-10 renal, 41.9%; in the assay with ACHN renal it was 0.254% (active). Also, the growth was 3.25% (active) with CAKI-1 renal; -30.3% (active) in the assay with A498 renal; 19.5% in the assay with CCRF-CEM leukemia; 16% in the assay on MOLT-4 leukemia; 3.87% (active) in the assay on SR leukemia; 25.7% in the assay on RPMI-8226 leukemia. For the same compound, the growth with OVCAR-8 ovarian is 18.5%; in the assay with OVCAR-5 ovarian, 9.93% (active); with OVCAR-4 ovarian, 63.2%; in the assay with IGROV1 ovarian it was 8.94% (active); with OVCAR-3 ovarian it was -22.2% (active); in the assay on HS 578T breast, 4.89% (active). The growth in the assay on NCI/ADR-RES ovarian was 48.2%.
Turning to `COc1cc(CNCCCN2C(=O)c3ccc4c5c(ccc(c35)C2=O)C(=O)N(CCCNCc2cc(OC)c(OC)c(OC)c2)C4=O)cc(OC)c1OC`, the growth with SK-MEL-2 melanoma was -71.8% (active); in the assay on EKVX NSCLC it was -72.9% (active); with SN12C renal, -98.9% (active); in the assay with UO-31 renal, 4.39% (active); in the assay with TK-10 renal, -28.5% (active); in the assay with ACHN renal, -24.5% (active). Also, the growth in the assay with CAKI-1 renal is 36.9%; in the assay with A498 renal it was -11.5% (active); in the assay with CCRF-CEM leukemia it was 0.649% (active); with MOLT-4 leukemia, -12.6% (active); in the assay on SR leukemia, -3.1% (active); with RPMI-8226 leukemia it was -18.5% (active). In addition, the growth was -52% (active) in the assay on OVCAR-8 ovarian; -67.7% (active) with OVCAR-5 ovarian; -97% (active) with OVCAR-4 ovarian; -59.6% (active) in the assay with SK-OV-3 ovarian; -51.2% (active) in the assay on IGROV1 ovarian; -27.7% (active) with OVCAR-3 ovarian. Moreover, the growth with HS 578T breast was -34.1% (active); with NCI/ADR-RES ovarian, 71.1%.
Take `O=[N+]([O-])c1ccc(O)c2ncccc12`: the growth was 79.1% in the assay with SK-MEL-2 melanoma; 39.8% in the assay with EKVX NSCLC; 35.9% in the assay on SN12C renal; 60.3% in the assay with UO-31 renal; 83.2% in the assay on TK-10 renal; 51.8% in the assay on ACHN renal. Further, the growth with CAKI-1 renal was 57%; with A498 renal it was 96%; in the assay with CCRF-CEM leukemia, 25.5%; in the assay on MOLT-4 leukemia it was 33.4%; with SR leukemia it was 21.5%; with RPMI-8226 leukemia, 52.4%. The growth is 25.3% in the assay on OVCAR-8 ovarian; 89.8% with OVCAR-5 ovarian; 33.8% with OVCAR-4 ovarian; 75.2% with SK-OV-3 ovarian; 29.1% in the assay with IGROV1 ovarian; 11.1% in the assay on OVCAR-3 ovarian. Moreover, the growth was 74.2% in the assay on HS 578T breast and 22.9% in the assay on NCI/ADR-RES ovarian.
Turning to `COc1ccc(C(=O)COc2cccc(/C=C3\CSc4ccc(C)cc4C3=O)c2)cc1`, the growth with SK-MEL-2 melanoma is 79.5%; in the assay on EKVX NSCLC, 106%; in the assay on SN12C renal, 91.7%; with UO-31 renal it was 78.5%; in the assay on TK-10 renal, 101%; with ACHN renal, 101%. Also, the growth in the assay on CAKI-1 renal was 91.6%; in the assay with A498 renal, 112%; in the assay on CCRF-CEM leukemia, -9.38% (active); in the assay on MOLT-4 leukemia, -7.35% (active); in the assay on SR leukemia it was -7.75% (active); with RPMI-8226 leukemia it was -23.5% (active). In addition, the growth in the assay with OVCAR-8 ovarian is 66.4%; in the assay on OVCAR-4 ovarian, 90.2%; in the assay on SK-OV-3 ovarian it was 107%; with OVCAR-3 ovarian it was 97.5%; with HS 578T breast it was 110%.
As to `Cc1nc(NN)c([N+](=O)[O-])c(NN)n1`, the growth with SK-MEL-2 melanoma was 104%; in the assay on EKVX NSCLC, 112%; in the assay on SN12C renal, 103%; with UO-31 renal it was 94.5%; in the assay with TK-10 renal, 118%; with ACHN renal, 110%. The growth is 99.1% in the assay with CAKI-1 renal; 142% in the assay on A498 renal; -28.1% (active) with CCRF-CEM leukemia; 89.6% in the assay with MOLT-4 leukemia; 73.5% in the assay on SR leukemia; 82.5% in the assay with RPMI-8226 leukemia. Moreover, the growth in the assay on OVCAR-8 ovarian is 102%; with OVCAR-5 ovarian, 92.8%; in the assay with OVCAR-4 ovarian, 114%; in the assay on SK-OV-3 ovarian it was 121%; in the assay on IGROV1 ovarian, 108%; in the assay with OVCAR-3 ovarian it was 99.9%. Moreover, the figures for the growth in the assay on HS 578T breast and with NCI/ADR-RES ovarian were 139% and 119%, respectively.
With `Clc1ccc2c(c1)C[C@H]1C[C@@H](c3cccs3)N2O1`, the growth in the assay with SK-MEL-2 melanoma was 113%; with EKVX NSCLC, 83.2%; with SN12C renal, 106%; with UO-31 renal, 93.4%; in the assay with TK-10 renal it was 104%; with ACHN renal, 104%. Besides, the growth in the assay on CAKI-1 renal is 94.4%; in the assay on A498 renal, 77.1%; in the assay with CCRF-CEM leukemia, 100%; in the assay with MOLT-4 leukemia, 89.3%; in the assay on SR leukemia, 82.4%; in the assay with RPMI-8226 leukemia, 86.7%. In addition, the growth in the assay with OVCAR-8 ovarian was 99.9%; in the assay with OVCAR-5 ovarian, 89.5%; in the assay on SK-OV-3 ovarian it was 98.9%; with IGROV1 ovarian, 94.5%; in the assay on OVCAR-3 ovarian it was 114%; in the assay on NCI/ADR-RES ovarian, 102%.
As for `COc1ccc(-c2nc3sccn3c2/C=C/C(=O)c2cc(OC)c(OC)c(OC)c2)cc1OC`, the growth in the assay on SK-MEL-2 melanoma was -7.87% (active); with EKVX NSCLC, 34.3%; in the assay on SN12C renal, 40.3%; in the assay on UO-31 renal it was 14%; with TK-10 renal, 82.6%; in the assay with ACHN renal, 21.4%. For the same compound, the growth was 3.29% (active) with CAKI-1 renal; -2.58% (active) in the assay on A498 renal; 21.6% in the assay on CCRF-CEM leukemia; 31.4% in the assay on MOLT-4 leukemia; 14.6% in the assay with SR leukemia; 10.9% with RPMI-8226 leukemia. For the same compound, the growth with OVCAR-8 ovarian was 25.6%; in the assay on OVCAR-5 ovarian, 79.1%; in the assay with OVCAR-4 ovarian, 21.9%; in the assay on SK-OV-3 ovarian, 26.3%; in the assay with IGROV1 ovarian it was 34.1%; with OVCAR-3 ovarian, 2.79% (active). Besides, the growth in the assay on HS 578T breast was 3.84% (active).
Take `COc1cccc(C2CC(=O)Nc3cc4c(cc32)CCC4)c1OC` (configuration not stated): the growth in the assay on SK-MEL-2 melanoma is 36.5%; in the assay with EKVX NSCLC, 72.5%; in the assay with SN12C renal, 77.2%; in the assay on UO-31 renal it was 59.7%; in the assay on TK-10 renal, 70.1%; in the assay on ACHN renal, 82.3%. In addition, the growth was 40.8% in the assay with CAKI-1 renal; 62.9% with A498 renal; 3.82% (active) with CCRF-CEM leukemia; 14.8% with MOLT-4 leukemia; 3.06% (active) in the assay on SR leukemia; 50.6% in the assay with RPMI-8226 leukemia. Further, the growth with OVCAR-8 ovarian is 84.9%; with OVCAR-5 ovarian, 99.5%; with OVCAR-4 ovarian it was 76.2%; in the assay with SK-OV-3 ovarian, 44.5%; in the assay on IGROV1 ovarian it was 57%; in the assay with OVCAR-3 ovarian it was 46.1%. The values for the growth in the assay with HS 578T breast and in the assay with NCI/ADR-RES ovarian were 67.7% and 42.1%, respectively.
With `COc1ccc(S(=O)(=O)c2ccc(C(N)=O)cc2)cc1NC(=O)c1[nH]c(C)c2c1CCCCC2=O`, the growth was 74.1% with SK-MEL-2 melanoma; 75% in the assay with EKVX NSCLC; 76.7% in the assay with SN12C renal; 78.5% in the assay with UO-31 renal; 81.1% in the assay with TK-10 renal; 101% in the assay with ACHN renal. For the same compound, the growth is 93.4% in the assay on CAKI-1 renal; 11.1% in the assay on A498 renal; 56.6% with CCRF-CEM leukemia; 49.4% in the assay on MOLT-4 leukemia; 50% in the assay on SR leukemia; 46.9% in the assay with RPMI-8226 leukemia. Moreover, the growth with OVCAR-8 ovarian was 74.5%; in the assay with OVCAR-5 ovarian, 68.7%; in the assay with OVCAR-4 ovarian, 51.1%; in the assay on IGROV1 ovarian it was 64.9%; in the assay with OVCAR-3 ovarian, 48%; in the assay on HS 578T breast, -2.07% (active). Further, the growth in the assay on NCI/ADR-RES ovarian is 105%.

(Values after PubChem BioAssay (NCI).)
